From PubChem BioAssay (NCATS)
Inconclusive results are not listed. Activity calls are given as the source filed them. Unless noted, calls come from the whole dose curve.

Key:
[1] = target: Androgen receptor (Homo sapiens) (UniProt P10275); assay: qHTS assay for small molecule agonists of androgen receptor signaling (AID 588515; active = well fitted curve in the direction sought with a large enough effect in the signal ratio, with a control signal flat; the % refers to the signal ratio; note: % is set by controls: 0 for no effect and ±100 for the full control effect); details: AR-UAS-bla HEK293, beta-lactamase ratio, agonist 16 h; activation: hits give high values
In short: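 EC50 and efficacy came from Hill fits of titrations (up to 92 uM) normalized to 30 nM R1881 as 100% and DMSO as 0%. Compound exposure was 16 h at 37 C on AR-UAS-bla HEK293 cells, with a 405/460/530 nm CCF4 fluorescence read.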

[2] = target: Androgen receptor (Homo sapiens) (UniProt P10275); assay: qHTS assay for small molecule antagonists of androgen receptor signaling (AID 588516; active = well fitted curve in the direction sought with a large enough effect in the signal ratio, with a control signal flat, not every such curve was filed as active; the % refers to the signal ratio; note: % is set by controls: 0 for no effect and ±100 for the full control effect); details: AR-UAS-bla HEK293, beta-lactamase ratio, antagonist mode, 16 h; series mostly up to 76.8 µM
In short: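 Cells were plated and incubated 5 h, compounds added in titration, then R1881 (10 nM final) as agonist. After 16 h at 37 C, CCF4 substrate was loaded for 2 h at room temperature and fluorescence measured.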

[3] = target: Bile acid receptor (Homo sapiens) (UniProt Q96RI1); assay: qHTS assay for small molecule antagonists of farnesoid X receptor signaling (AID 588526); details: HEK293T FXR-UAS-bla, beta-lactamase ratio, antagonist mode; series mostly up to 76.7 µM; note: % is set by controls: 0 for no effect and ±100 for the full control effect
In short: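 Antagonist mode: titrated compounds tested against chenodeoxycholic acid stimulation (normalized to 50 uM CDCA and DMSO) in GeneBLAzer HEK293T cells for 16 h. Beta-lactamase read by CCF4 fluorescence; IC50 from Hill fits.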

[4] = target: Peroxisome proliferator-activated receptor gamma (Homo sapiens) (UniProt P37231); assay: qHTS assay for small molecule agonists of peroxisome proliferator-activated receptor gamma signaling (AID 588536; active = well fitted curve in the direction sought with a large enough effect in the signal ratio, with a control signal flat, not every such curve was filed as active; the % refers to the signal ratio;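 note: 0% = DMSO basal wells and 100% = rosiglitazone at 2 µM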); details: HEK293 PPARg-UAS-bla, beta-lactamase ratio, 16 h, percent of rosiglitazone response, DMSO as zero; series mostly up to 76.7 µM
In short: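 Test agents, titrated, stimulated HEK293 UAS-bla cells overnight (16 h, 37 C). Substrate CCF4 was then added for two hours at room temperature before fluorescence reading.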

[5] = target: Vitamin D3 receptor (Homo sapiens) (UniProt P11473); assay: qHTS assay for small molecule antagonists of vitamin D receptor signaling (AID 588541); details: HEK293T VDR-UAS-bla, beta-lactamase ratio, antagonist mode; series mostly up to 76.7 µM;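 note: receptor activated by calcitriol during compound treatment; % is set by controls: 0 for no effect and ±100 for the full control effect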
In short: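 VDR-UAS-bla HEK293T cells in 2% charcoal-stripped FBS were stimulated with 1-alpha,25-dihydroxyvitamin D3 (3 nM final) plus compound for 16 h at 37 C. The beta-lactamase CCF4 readout was normalized to 50 nM agonist and DMSO, and Hill fits gave IC50.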

[6] = target: Vitamin D3 receptor (Homo sapiens) (UniProt P11473); assay: qHTS assay for small molecule agonists of vitamin D receptor signaling (AID 588543); details: HEK293T VDR-UAS-bla, beta-lactamase ratio, 16 h; series mostly up to 76.8 µM;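 note: 0% = DMSO basal and 100% = reference agonist control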
In short: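 Reporter cells (HEK293T, VDR-UAS-bla) were seeded in medium with 2% charcoal-stripped serum and incubated 5 h, then compounds in concentration series were added for 16 h at 37 °C. Stimulation was scaled between DMSO basal and 50 nM 1α,25-dihydroxyvitamin D3.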

[7] = target: Thyroid hormone receptor beta (Homo sapiens) (UniProt P10828); assay: qHTS assay for small molecule antagonists of thyroid hormone receptor beta signaling (AID 588547; active = well fitted inhibition curve with a large enough effect in the signal ratio, with a control signal flat, not every such curve was filed as active; the % refers to the signal ratio); details: TR-UAS-bla HEK293, beta-lactamase ratio, antagonist mode, 18 h
In short: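 TR-UAS-bla GripTite HEK293 cells in 2% charcoal/dextran FBS medium; compounds 0.59 nM to 92 uM with T3 at 0.4nM final, 18 h at 37 C. Beta-lactamase read by CCF4 fluorescence (460/530 nm); Hill fits gave IC50 and efficacy.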

[8] = qHTS assay for small molecule activators of the p53 signaling pathway (AID 651743; active = well fitted activation curve with a large enough effect in the signal ratio, not every such curve was filed as active; the % refers to the signal ratio; note: % of control where 0% means no effect); details: HCT-116 p53RE-bla, beta-lactamase FRET ratio, 16 h; activation: hits give high values
In short: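 p53RE-bla HCT-116 cells carrying a beta-lactamase reporter under p53 response elements were exposed to compounds for 16 hours at 37 C. Reporter activity read as fluorescence after 2 hours at room temperature with LiveBLAzer B/G FRET substrate.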

[9] = target: Cytochrome P450 3A4 (Homo sapiens) (UniProt P08684); assay: qHTS Assay for Activators of Cytochrome P450 3A4 (AID 885; active = well fitted curve in the direction sought with a large enough effect; an effect the other way counts as inactive or inconclusive; note: nearly all actives have a fitted effect of over 65% in size); details: recombinant CYP3A4, Luciferin-PPXE luminescence, 60 min; series mostly up to 57.1 µM
In short: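 Steps: enzyme/substrate mix dispensed; compound added, 10 min RT; NADPH regeneration solution added, 60 min RT; luciferin detection buffer stops reaction; 20 min later luminescence measured.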

[10] = target: DNA dC->dU-editing enzyme APOBEC-3G (Homo sapiens) (UniProt Q9HC16); assay: qHTS for inhibitors of Vif-A3G interactions: Validation (AID 588379; active = well fitted curve in the direction sought with a large enough effect; an effect the other way counts as inactive or inconclusive; note: 0% is about no effect); details: Vif-A3G protein interaction assay; series mostly up to 46.1 µM
In short: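 HeLa cells stably expressing Vif and A3G-eYFP, 700 cells/well, incubated overnight at 37 deg C, then exposed to compound overnight at 37 deg C. Inhibition of Vif-mediated degradation read as increased yellow fluorescence (Ex 488/Em 500-530) by laser-scanning cytometry.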

[11] = target: Peroxisome proliferator-activated receptor gamma (Homo sapiens) (UniProt P37231); assay: qHTS assay for small molecule antagonists of peroxisome proliferator-activated receptor gamma signaling (AID 588537; active = well fitted inhibition curve with a large enough effect in the signal ratio, with a control signal flat, not every such curve was filed as active; the % refers to the signal ratio;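 note: reporter cells co-stimulated with 50 nM rosiglitazone agonist during compound treatment; % of control where 0% means no effect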); details: HEK293 PPARg-UAS-bla, beta-lactamase ratio, antagonist mode; series mostly up to 76.8 µM
In short: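 PPARγ-UAS-bla HEK293 cells (3000/well) in 1% charcoal/dextran-stripped FBS are treated with compound, then stimulated with 50 nM rosiglitazone for 16 h at 37 °C. Read-out is CCF4 β-lactamase fluorescence after 2 h at RT. IC50 comes from Hill fits normalised to rosiglitazone and DMSO.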

[12] = qHTS assay for small molecule agonists of the antioxidant response element (ARE) signaling pathway (AID 651741; active = well fitted activation curve with a large enough effect in the signal ratio; the % refers to the signal ratio; note: % of control where 0% means no effect); details: HepG2 ARE-bla reporter, beta-lactamase FRET ratio, 16 h; series mostly up to 96 µM
In short: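 CellSensor ARE-bla HepG2 cells (2,000/well) carrying ARE-driven beta-lactamase, exposed 16 h at 37 C. LiveBLAzer B/G FRET substrate added for 2 h at room temperature; fluorescence intensity read.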

Chain of Vitamin D3 receptor (Homo sapiens) (P11473 whole entry, looked up): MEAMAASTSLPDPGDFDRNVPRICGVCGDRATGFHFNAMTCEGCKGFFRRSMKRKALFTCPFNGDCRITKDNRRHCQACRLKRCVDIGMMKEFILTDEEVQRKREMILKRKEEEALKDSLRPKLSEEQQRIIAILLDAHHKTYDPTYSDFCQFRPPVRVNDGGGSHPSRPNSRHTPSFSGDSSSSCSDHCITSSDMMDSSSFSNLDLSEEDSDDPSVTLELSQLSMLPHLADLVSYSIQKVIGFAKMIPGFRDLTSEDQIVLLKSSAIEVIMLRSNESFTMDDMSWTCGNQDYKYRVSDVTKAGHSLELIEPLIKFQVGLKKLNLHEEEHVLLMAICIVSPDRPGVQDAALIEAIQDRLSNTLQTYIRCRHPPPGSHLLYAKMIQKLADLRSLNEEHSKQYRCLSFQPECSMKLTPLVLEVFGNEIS
Chain of Bile acid receptor (Homo sapiens) (Q96RI1 whole entry, looked up): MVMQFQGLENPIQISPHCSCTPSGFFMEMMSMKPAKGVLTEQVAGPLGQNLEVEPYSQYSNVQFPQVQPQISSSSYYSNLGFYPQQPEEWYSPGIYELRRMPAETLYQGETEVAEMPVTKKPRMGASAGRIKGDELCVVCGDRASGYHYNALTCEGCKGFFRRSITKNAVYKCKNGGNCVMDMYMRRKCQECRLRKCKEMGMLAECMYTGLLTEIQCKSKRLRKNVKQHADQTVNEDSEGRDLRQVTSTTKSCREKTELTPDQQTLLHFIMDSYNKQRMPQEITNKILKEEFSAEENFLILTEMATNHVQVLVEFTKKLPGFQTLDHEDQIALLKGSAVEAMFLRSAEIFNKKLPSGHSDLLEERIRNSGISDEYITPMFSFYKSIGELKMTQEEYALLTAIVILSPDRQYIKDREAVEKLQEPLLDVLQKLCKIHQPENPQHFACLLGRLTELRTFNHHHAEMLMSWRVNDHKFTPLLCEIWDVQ
Chain of Peroxisome proliferator-activated receptor gamma (Homo sapiens) (P37231 whole entry, looked up): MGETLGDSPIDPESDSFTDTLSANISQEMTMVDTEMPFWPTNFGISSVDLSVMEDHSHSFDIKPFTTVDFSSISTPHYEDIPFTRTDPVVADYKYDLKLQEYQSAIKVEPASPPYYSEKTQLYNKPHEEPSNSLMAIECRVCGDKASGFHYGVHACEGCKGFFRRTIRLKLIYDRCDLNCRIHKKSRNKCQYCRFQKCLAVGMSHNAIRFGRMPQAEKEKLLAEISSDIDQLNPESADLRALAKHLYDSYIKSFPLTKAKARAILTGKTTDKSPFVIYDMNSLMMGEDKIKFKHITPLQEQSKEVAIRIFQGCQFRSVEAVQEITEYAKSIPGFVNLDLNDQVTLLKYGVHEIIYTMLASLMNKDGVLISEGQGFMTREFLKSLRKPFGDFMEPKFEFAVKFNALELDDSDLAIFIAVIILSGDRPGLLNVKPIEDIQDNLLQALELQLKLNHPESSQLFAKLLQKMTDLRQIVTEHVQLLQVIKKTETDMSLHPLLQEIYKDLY
Chain of DNA dC->dU-editing enzyme APOBEC-3G (Homo sapiens) (Q9HC16 whole entry, looked up): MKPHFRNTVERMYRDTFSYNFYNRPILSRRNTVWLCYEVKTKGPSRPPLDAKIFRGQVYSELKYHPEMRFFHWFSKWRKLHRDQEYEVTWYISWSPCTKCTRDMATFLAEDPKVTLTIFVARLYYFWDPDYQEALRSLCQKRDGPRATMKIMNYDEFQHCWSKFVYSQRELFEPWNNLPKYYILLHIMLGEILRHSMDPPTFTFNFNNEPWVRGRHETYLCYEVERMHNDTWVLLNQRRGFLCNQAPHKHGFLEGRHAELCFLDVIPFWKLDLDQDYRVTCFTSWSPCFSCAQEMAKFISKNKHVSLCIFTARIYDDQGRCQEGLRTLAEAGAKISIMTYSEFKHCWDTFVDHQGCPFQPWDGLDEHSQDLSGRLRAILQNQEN
Chain of Thyroid hormone receptor beta (Homo sapiens) (P10828 whole entry, looked up): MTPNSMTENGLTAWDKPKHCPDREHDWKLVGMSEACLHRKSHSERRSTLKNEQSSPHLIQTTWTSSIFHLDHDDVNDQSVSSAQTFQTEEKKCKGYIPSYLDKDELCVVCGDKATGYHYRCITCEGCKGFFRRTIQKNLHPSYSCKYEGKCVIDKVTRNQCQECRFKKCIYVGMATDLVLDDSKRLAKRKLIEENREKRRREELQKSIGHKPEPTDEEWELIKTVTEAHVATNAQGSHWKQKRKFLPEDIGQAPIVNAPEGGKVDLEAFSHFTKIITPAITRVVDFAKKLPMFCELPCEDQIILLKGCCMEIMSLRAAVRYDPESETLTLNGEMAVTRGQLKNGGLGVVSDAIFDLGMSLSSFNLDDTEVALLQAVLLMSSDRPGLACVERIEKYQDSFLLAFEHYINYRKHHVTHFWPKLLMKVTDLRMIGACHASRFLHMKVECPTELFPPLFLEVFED
Chain of Cytochrome P450 3A4 (Homo sapiens) (P08684 whole entry, looked up): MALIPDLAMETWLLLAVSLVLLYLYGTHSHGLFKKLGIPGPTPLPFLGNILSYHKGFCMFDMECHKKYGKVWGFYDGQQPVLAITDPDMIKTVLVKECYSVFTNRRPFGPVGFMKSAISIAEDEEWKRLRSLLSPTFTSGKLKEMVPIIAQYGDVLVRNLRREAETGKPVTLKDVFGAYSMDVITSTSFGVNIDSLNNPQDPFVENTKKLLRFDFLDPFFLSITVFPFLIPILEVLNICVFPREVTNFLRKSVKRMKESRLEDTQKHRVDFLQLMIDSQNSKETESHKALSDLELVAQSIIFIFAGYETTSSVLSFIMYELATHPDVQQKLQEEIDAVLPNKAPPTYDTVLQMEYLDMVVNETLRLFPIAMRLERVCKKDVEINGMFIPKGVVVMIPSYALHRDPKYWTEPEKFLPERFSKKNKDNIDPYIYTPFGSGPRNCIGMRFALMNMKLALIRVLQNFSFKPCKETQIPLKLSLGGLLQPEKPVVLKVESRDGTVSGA
Chain of Androgen receptor (Homo sapiens) (P10275 whole entry, looked up): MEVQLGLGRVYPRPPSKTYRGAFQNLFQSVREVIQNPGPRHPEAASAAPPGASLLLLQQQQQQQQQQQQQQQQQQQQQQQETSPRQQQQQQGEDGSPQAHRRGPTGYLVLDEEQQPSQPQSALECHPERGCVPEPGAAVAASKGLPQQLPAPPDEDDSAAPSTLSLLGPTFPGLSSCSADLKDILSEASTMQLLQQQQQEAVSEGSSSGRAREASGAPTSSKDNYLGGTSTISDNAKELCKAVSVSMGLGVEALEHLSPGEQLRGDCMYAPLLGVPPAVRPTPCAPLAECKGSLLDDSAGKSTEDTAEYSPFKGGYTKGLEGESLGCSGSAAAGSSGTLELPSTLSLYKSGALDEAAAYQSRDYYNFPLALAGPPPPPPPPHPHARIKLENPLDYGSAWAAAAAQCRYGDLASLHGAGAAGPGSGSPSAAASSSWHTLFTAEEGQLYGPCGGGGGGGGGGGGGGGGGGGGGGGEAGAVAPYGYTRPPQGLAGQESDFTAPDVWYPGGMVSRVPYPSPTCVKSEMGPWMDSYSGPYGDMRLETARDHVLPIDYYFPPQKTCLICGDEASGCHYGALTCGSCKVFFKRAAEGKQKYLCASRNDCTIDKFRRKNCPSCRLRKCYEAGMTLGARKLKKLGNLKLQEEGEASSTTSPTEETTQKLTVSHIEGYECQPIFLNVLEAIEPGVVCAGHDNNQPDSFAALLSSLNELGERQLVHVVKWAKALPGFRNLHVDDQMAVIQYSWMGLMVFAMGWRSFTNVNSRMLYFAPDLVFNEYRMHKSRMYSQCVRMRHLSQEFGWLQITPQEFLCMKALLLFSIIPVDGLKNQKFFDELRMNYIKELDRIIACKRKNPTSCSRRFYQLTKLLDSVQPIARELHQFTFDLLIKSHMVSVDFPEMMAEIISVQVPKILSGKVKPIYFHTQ

O=C(O)c1ccc2c(c1)C(=O)OC2=O
inactive: activation [1] 5.43% | outcome [2] | Potency [3] | outcome [4] | Potency [5] | outcome [6] | activity change % (negative = inhibition) [7] 1.57% | activation [8] -0.551%

CC1(C)CC[C@]2(C(=O)O)CC[C@]3(C)C(=CCC4[C@@]5(C)CC[C@H](O)C(C)(C)C5[C@H](O)C[C@]43C)C2C1 (stereo partly specified)
inactive: Potency [9] | Potency [10]

C=C(C)C(=O)OCCCCCCCCCCCCCCCC
inactive: activation [1] 10.8% | outcome [2] | Potency [3] | outcome [4] | Potency [11] | Potency [5] | activity change % (negative = inhibition) [7] -5.63% | Potency [12]

COc1cc(/C=C/C(=O)c2cccs2)cc(OC)c1OC
inactive: Potency [9] | Potency [10]

CC(C)Cc1c(C(=O)O)c(C(F)F)nc(C(F)(F)F)c1C1=NCCS1
inactive: activation [1] -2.77% | outcome [2] | Potency [3] | Potency [11] | Potency [5] | outcome [6] | activity change % (negative = inhibition) [7] -21.3% | Potency [12] | activation [8] -1.35%

CCCCCCCCCCCCCCCCCC(N)=O
inactive: activation [1] 5.45% | outcome [2] | Potency [3] | Potency [11] | outcome [6] | activity change % (negative = inhibition) [7] -14.9% | activation [8] 0.913%

CCCCCCCOC(=O)c1ccccc1C(=O)OCCCCCCC
inactive: activation [1] -1.72% | outcome [2] | Potency [3] | Potency [5] | outcome [6] | activation [8] -3.71%

CC(=O)[C@@H]1[C@H]2[C@H](C(=O)[C@H]3OC[C@@H]2O3)[C@H]2C=Cc3ccccc3N21
inactive: Potency [9] | Potency [10]

CC(=O)N(CCN(C(C)=O)C(C)=O)C(C)=O
inactive: activation [1] 11.2% | outcome [2] | Potency [3] | outcome [4] | Potency [5] | Potency [12] | activation [8] 0.892%
